The values below come from ChEMBL document CHEMBL1961873, “Compounds: GSK PKIS; Assays: Nanosyn kinase panel” (2012).

In general, inhibition refers to the drop in the measured response relative to a control, in per cent.

Chain of MAP kinase-interacting serine/threonine-protein kinase 1 (Homo sapiens) (Q9BUB5 whole entry, looked up): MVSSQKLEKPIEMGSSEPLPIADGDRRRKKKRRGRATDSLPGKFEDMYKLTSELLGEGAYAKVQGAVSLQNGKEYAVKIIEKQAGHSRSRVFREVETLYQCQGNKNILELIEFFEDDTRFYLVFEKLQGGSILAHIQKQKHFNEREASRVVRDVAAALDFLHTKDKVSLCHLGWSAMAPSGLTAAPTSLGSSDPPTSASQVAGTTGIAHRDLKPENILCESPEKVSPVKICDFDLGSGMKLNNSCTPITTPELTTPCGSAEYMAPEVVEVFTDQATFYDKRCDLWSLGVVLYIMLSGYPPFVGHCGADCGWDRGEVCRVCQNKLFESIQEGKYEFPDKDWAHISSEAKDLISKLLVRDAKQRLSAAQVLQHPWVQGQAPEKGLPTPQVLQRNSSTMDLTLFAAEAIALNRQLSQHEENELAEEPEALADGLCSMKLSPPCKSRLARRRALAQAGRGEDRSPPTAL

The assay has as its target MAP kinase-interacting serine/threonine-protein kinase 1 (Homo sapiens) (UniProt Q9BUB5). The settings on record: at 0.1 µM.
Consider `CCS(=O)(=O)c1ccc(OC)c(Nc2ncc(-c3cccc(-c4ccccc4F)c3)o2)c1`, for which the inhibition came to 1.34%.

As to `C/C(Nc1ccc(S(N)(=O)=O)cc1)=C1/C(=O)Nc2ccccc21`, the inhibition is -1.24%.

On to `CN(C)CCOc1ccc(-c2cc(-c3ccc4c(c3)CCC4=NO)c(-c3ccncc3)o2)cc1`, for which the inhibition was 1.14%.

With `CCc1cccc(CC)c1/C=C/c1cncc(C(=O)NC)c1`, the inhibition amounted to 1.04%.

For the compound `COc1ccc2cc(-c3c(-c4ccncc4)nc(-c4ccc(S(C)(=O)=O)cc4C)n3C)ccc2c1`, the inhibition was found to be 2.6%.

`CCS(=O)(=O)c1ccc(OC)c(Nc2ncc(-c3ccccc3Cl)o2)c1`: the inhibition turned out to be 1.1%.

For `COc1cc2ncn(-c3cc(OCCc4ccccc4)c(C(N)=O)s3)c2cc1OC`, the inhibition is 2%.

Regarding `CN1CCN(CCCNc2nc3ccc(Oc4ccc(NC(=O)Nc5cc(C(F)(F)F)ccc5F)cc4)cc3[nH]2)CC1`, the inhibition was 2.77%.

For the compound `Cc1ccc(NC(=O)c2ccoc2)cc1-c1ccc(C(=O)NCC2CC2)cc1`, the inhibition turned out to be 3.06%.

Consider `COc1ccc2cc(-c3c(-c4ccncc4)nc(-c4ccc([S+](C)[O-])cc4C)n3C)ccc2c1` (centres undefined), for which the inhibition turned out to be 5.22%.

For the compound `O=C(NCC1CC1)c1ccc(-c2cccc(C(=O)NC3CC3)c2)cc1`, the inhibition stood at 1.09%.

For `O=C(Nc1n[nH]c2cc(-c3cc(F)ccc3F)ccc12)C1CC1`, the inhibition was 3.39%.

Consider `COc1cc(N2CCN(C(C)C)CC2)ccc1Nc1nc(Nc2ccc(F)cc2C(=O)NC[C@@H](O)CO)c2cc[nH]c2n1`, for which the inhibition came to 3.33%.

As to `NC(=O)c1cc(-c2ccncc2)cc(-c2ccccc2)c1N`, the inhibition was found to be 3.23%.

With `Fc1ccc(-c2ncn(C3CCNCC3)c2-c2ccnc(Oc3ccc4c(c3)OCO4)n2)cc1`, the inhibition came out at 4.52%.

`FC(F)(F)c1cccc(Nc2nccc(-c3cnn4nc(-c5ccccc5)ccc34)n2)c1`: the inhibition worked out at 2.28%.

Turning to `COc1cc2ncn(-c3cc(OCc4ccccc4C(F)(F)F)c(C(C)=O)s3)c2cc1OC`, the inhibition is 3.58%.

Take `Fc1ccc(-c2ncn(CCCN3CCOCC3)c2-c2ccncc2)cc1`: the inhibition is -0.96%.

Consider `NS(=O)(=O)c1ccc(Nc2cc(-c3ccc(O)c(F)c3)n[nH]2)cc1`, for which the inhibition is -0.77%.

Turning to `CN(C)CCCNc1nccc(-c2c(-c3ccc(F)cc3)nn3cc(C(F)(F)F)ccc23)n1`, the inhibition turned out to be 1.94%.

Regarding `Fc1ccc(-c2c(-c3ccncc3)nc3n2CCS3)cc1`, the inhibition amounted to 0.84%.

For the compound `O=C(Nc1n[nH]c2nc(-c3ccco3)ccc12)C1CC1`, the inhibition was 1.89%.

`C[C@@H](Oc1cc(-n2cnc3ccc(OCC4CCN(C)CC4)cc32)sc1C(N)=O)c1ccccc1Cl`: the inhibition was 2.4%.

For the compound `c1ccc(-c2n[nH]cc2-c2ccnc(-c3ccc(OCCN4CCOCC4)cc3)c2)nc1`, the inhibition was found to be 4.82%.

Regarding `O=C1Nc2ccccc2/C1=C/Nc1ccc(-n2cncn2)cc1`, the inhibition worked out at 7.6%.

On to `c1ccc(Oc2ccc(Nc3ncc(-c4ccccc4)o3)cc2)cc1`, for which the inhibition came to 1.08%.

Take `CCN(CC)Cc1ccc(Nc2nccc(-c3cnn4ncccc34)n2)cc1`: the inhibition turned out to be 2.28%.

As to `Cc1ccc(C(=O)NC(C)C)cc1-c1ccc(C(=O)NCC2CC2)cc1`, the inhibition was -1.07%.

For the compound `COc1cc2ncn(-c3cc(OCc4cccs4)c(C(N)=O)s3)c2cc1OC`, the inhibition came out at 3.56%.

Turning to `O=C(Nc1ccc(Oc2ccc3[nH]c(NC(=O)c4ccccc4)nc3c2)cc1)Nc1cc(C(F)(F)F)ccc1F`, the inhibition stood at 3.79%.

For the compound `COc1ccc(-c2ccc3c(NC(=O)C4CC4)n[nH]c3n2)cc1`, the inhibition worked out at 3.03%.

`COc1cc(Nc2ncc3c(C)nc(-c4cccc(C(F)(F)F)c4)n3n2)cc(OC)c1OC`: the inhibition came out at 3.56%.

Consider `Fc1ccc(-c2ncn(C3CCNCC3)c2-c2ccnc(Oc3ccc(F)c(F)c3)n2)cc1`, for which the inhibition stood at 2.05%.

As to `NS(=O)(=O)c1ccc(N/N=C2\C(=O)Nc3ccc(C(=O)NCCCn4ccnc4)cc32)cc1`, the inhibition was determined as 7.7%.
